Measurements as given in PubChem BioAssay AID1117319 (Southern Research Institute, 2015).
In all, about 260,000 compounds went through this assay and about 1,500 (0.58%) were called active. Not shown: some 5% with an inconclusive outcome.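 Rule for the calls: active = inhibition above a set limit at one or more doses, reproduced on every date tested; inconclusive = results disagree between test dates, or hit never tested in dose response; inactive = the rest.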 Not all results are given here. Potency and affinity values are given separately.

molecular target: Virion infectivity factor (Human immunodeficiency virus type 1 group M subtype B (isolate BH10)) + Virion infectivity factor (Human immunodeficiency virus type 1 group M subtype B (isolate BRU/LAI)) + Virion infectivity factor (Human immunodeficiency virus type 1 group M subtype B (isolate PCV12)) + Virion infectivity factor (Human immunodeficiency virus type 1 group M subtype B (isolate HXB2)) + DNA dC->dU-editing enzyme APOBEC-3G (Homo sapiens) (UniProt P69720+P69721+P69722+P69723+Q9HC16); assay: HIV-1 Vif–A3G interaction blockers – biochemical, TR-FRET, GST-Vif 1-94, biotin-A3G peptide, dose response retest, primary screen (AID 1117319); conditions: TR-FRET GST-Vif / biotin-A3G peptide binding; active compounds read high;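 note: Vif residues 1-94 fused to GST binding biotinylated APOBEC3G peptide 110-148; 0% = full assay without inhibitor and 100% = GST in place of GST-Vif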

inhibition, inactive:
COc1ccccc1C(=O)N(CCN(C)C)c1nc2cc(C)cc(C)c2s1 -1.26%, Cc1c(Cl)cnc(NC(=O)COC(=O)/C=C/c2ccco2)c1Cl 19.7%, Cc1nc(NC(=O)COC(=O)/C=C/c2ccco2)c(Cl)cc1Cl 20.2%, CCC1CCCCN1C(=O)CSc1nnc(N)s1 (stereo unspecified) -4.63%, O=C(NCC(c1ccco1)N1CCc2ccccc2C1)c1ccc(F)cc1 (stereo unspecified) -9.45%, O=C(/C=C/c1ccco1)NCCc1ccccc1 0.33%, COc1ccc(CCNC(=O)/C=C/C(=O)O)cc1 14.3%, CC1(C)Cc2nc3sc(C(=O)NCCCO)c(N)c3cc2CS1 -0.06%, CCC1(C)Cc2nc3sc(C(=O)O)c(N)c3cc2CO1 (stereo unspecified) 32.8%, COc1ccc(-c2ccc3c(c2)C2CC3CCN2C(=O)C(C)(C)C)cc1 (stereo unspecified) -6.26%, COc1ccc(Cc2nnc(SCC(=O)NC(C)c3ccccc3)o2)cc1 (stereo unspecified) 8.9%, CCOC(=O)C1(C)NC(c2ccco2)C2C(=O)N(C)C(=O)C21 (stereo unspecified) 2.73%, CCOC(=O)C1(CC)NC(c2ccco2)C2C(=O)N(CC)C(=O)C21 (stereo unspecified) 0.75%, CCOc1ccccc1NC(=O)c1cc2ccccc2oc1=O 5.96%, O=c1[nH][nH]cc1C=Nc1ccccc1O 1.21%, O=C(Nc1ccccc1)c1ccccc1N=Cc1ccccc1O -0.3%, Cc1cccc(NC(=O)Cn2cnc3c(oc4ccccc43)c2=O)c1 4.28%, CCCCn1c(SCC(N)=O)nnc1-c1ccco1 3.37%, c1ccc(OCCCCN2CCOCC2)cc1 16.5%, CC(C)(C)OC(=O)N1CC=C2C(C#N)=C(N)C(C#N)(C#N)C(c3cccs3)C2C1 (stereo unspecified) 5.47%, CCOC(=O)N1CC=C2C(C#N)=C(N)C(C#N)(C#N)[C@H](c3ccsc3)[C@H]2C1 9.32%, CC1CCN(c2nnc(NC(=O)Cn3c(=O)oc4ccccc43)s2)CC1 4.48%, COC(=O)c1c(S(=O)(=O)N2CCOCC2)c(C)n(C)c1C 2.63%, Cc1cn([C@H]2C[C@H](O)[C@@H](CNCc3ccccc3)O2)c(=O)[nH]c1=O -4.57%, CC1CN(C(=O)c2ccn(C)n2)CC(C)O1 (stereo unspecified) -6.54%, CC1S/C(=N/N=C/c2ccco2)N(Cc2ccccc2)C1=O (stereo unspecified) 4.75%, O=C1c2ccccc2C(=O)N1Cc1ccco1 6.23%, O=C1CS/C(=N/N=C/c2ccco2)N1Cc1ccc(F)cc1 10.9%, O=C(CN1C(=O)C(=O)N(Cc2ccco2)C1=O)NC1CCCCC1 10.2%, CC1S/C(=N/N=C/c2ccco2)N(Cc2ccc(F)cc2)C1=O (stereo unspecified) 2.84%, O=C(CN1CCN(Cc2ccccc2)CC1)N/N=C\C=C/c1ccco1 29.4%, O=C1C2C3CCC(C3)C2C(=O)N1Cc1ccco1 (stereo unspecified) -17.6%, CC(c1ccccc1)C1CC(=O)N(Cc2ccco2)C1=O (stereo unspecified) 1.07%, O=c1cc(NCCc2ccccc2)c2ccccc2o1 -9.21%, Cc1ccc(OCCNC(=O)CNC(=O)c2ccccc2Cl)cc1 -0.63%, Cc1cc(C)c(S(=O)(=O)N2CCCC(C(=O)NCCC3=CCCCC3)C2)c(C)c1 (stereo unspecified) 9.17%, O=C(N=C1SC2CS(=O)(=O)CC2N1Cc1ccccc1)C1CC1 (stereo unspecified) -2.49%, COc1ccc(CNc2nc(NCc3ccc(OC)c(OC)c3)n(C(=O)c3cccs3)n2)cc1OC 13.3%, COc1ccc(CN2CCNC(=O)C2CC(=O)N(Cc2nccn2C)C(C)C)c(OC)c1 (stereo unspecified) -0.6%, CC(C)N(Cc1nccn1C)C(=O)CC1C(=O)NCCN1Cc1ccc(F)c(F)c1 (stereo unspecified) -8.55%, Cc1ccc(SCCOCCN2CCc3ccccc3C2)cc1 -8.65%, C/C(Cl)=C/Cc1c(C)[nH]c2ccc(C)cc2c1=O -1.26%, COc1ccc(C(=O)N(C)C(C)c2nccs2)cc1OC1CCN(C(C)=O)CC1 (stereo unspecified) -6.6%, CC1(C)CC2(CC(c3ccccc3F)c3cc(Cl)c(O)cc3O2)NC(=S)N1 (stereo unspecified) 0.09%, CC1(C)CC2(CC(c3ccccc3)c3ccc(O)cc3O2)NC(=S)N1 (stereo unspecified) 0.62%, Cc1cc(C)c(C(=O)NC2CC(C)(C)Cc3c2cnn3-c2ccccc2)o1 (stereo unspecified) 1.78%, O=[N+]([O-])c1ccc(-c2ccc(/C=N/Nc3nc(N4CCCC4)nc(N4CCCC4)n3)o2)cc1 -1.43%, O=[N+]([O-])c1ccc(/C=N/Nc2nc(N3CCCCCC3)nc(N3CCCCCC3)n2)o1 10.1%, COC(=O)C1=C(CS(=O)(=O)c2ccc(Cl)cc2)NC(=O)NC1c1ccc(O)cc1 (stereo unspecified) 9.59%, CC(C)N(C(=O)CSc1nnc(-c2cc3ccccc3cc2O)n1Cc1ccco1)C(C)C 9.68%, CC(=O)c1cccc(NC(=O)c2ccoc2C)c1 7.62%, CC1(C)N=C(c2ccccc2)C(=O)N1 1.67%, CC(C)[C@H](NC(=O)c1ccco1)C(=O)OCC(=O)c1ccc2c(c1)NC(=O)CO2 30.8%, COc1cc(C(=O)NNC(=S)NC(=O)c2ccc(F)cc2)cc(OC)c1OC 13.5%, CCN(CC)CCn1c2ccccc2c2nc3ccccc3nc21 -1.16%, CCc1cc2c(=O)c(-c3nc4ccccc4n3C)c(C)oc2c(CN(CC)CC)c1O -0.78%, CC1=CN2C(=N)/C(=C/c3ccc(Sc4ccc(C)cc4)o3)C(=O)N=C2S1 -0.88%, CC1=CN2C(=N)/C(=C/c3ccco3)C(=O)N=C2S1 14.9%, O=C(Nc1cccc2c1[nH]c1ccccc12)C(F)(F)F -2.08%, COc1cc2[nH]c3c(Cl)ncnc3c2cc1OC -0.29%, COc1ccc2c([N+](=O)[O-])c(Cl)[nH]c2c1 21.2%
